The values below come from PMC7862700, “An all-to-all approach to the identification of sequence-specific readers for epigenetic DNA modifications on cytosine”.

Experiment in all cases: DAPPL (digital affinity profiling via proximity ligation, sequencing); 10 mM Tris-HCl pH 7.5, 50 mM NaCl, 1 mM DTT, 4% glycerol, room temperature, 30 min; GST-TFs on glutathione beads, 16-mer random dsDNA library, 0.1% formaldehyde crosslink after washing; high values mean tight binding
The target of one test is T1, FEV (Homo sapiens, UniProt Q99581 1-238).
T1 sequence: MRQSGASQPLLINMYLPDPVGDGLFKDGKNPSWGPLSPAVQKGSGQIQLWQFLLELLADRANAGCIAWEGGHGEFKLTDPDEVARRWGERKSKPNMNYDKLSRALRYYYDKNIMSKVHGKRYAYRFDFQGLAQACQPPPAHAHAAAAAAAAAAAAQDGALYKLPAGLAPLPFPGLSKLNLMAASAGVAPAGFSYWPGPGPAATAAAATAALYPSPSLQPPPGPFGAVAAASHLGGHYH
The conditions noted are these: protein: recombinant; tags: N-terminal GST; dsDNA, one strand shown. The method, boiled down: (§1)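 Binding signal is each hexamer's read frequency for a factor divided by its frequency in the tag-only sample. The factors were GST-fused human transcription factors from yeast, captured on glutathione beads, DNA-barcoded and pooled with that sample. Pools were incubated with 200 nmole of a random double-stranded 16-mer DNA library in Tris/NaCl/DTT/glycerol buffer at room temperature for 30 min, then washed, crosslinked with 0.1% formaldehyde, proximity-ligated with BsaI/T4 ligase (1 h, 37 °C), PCR-amplified and sequenced on an Illumina NextSeq500.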

A further test concerns the target ETV5 (Homo sapiens, UniProt P41161 1-510). The conditions noted are these: protein: recombinant; tags: N-terminal GST; dsDNA, one strand shown. The method, boiled down:
as §1

Another test has as its target HSF1 (Homo sapiens, UniProt Q00613 1-529). The following applies: protein: recombinant; tags: N-terminal GST; chain copies: 3; dsDNA, one strand shown. The essentials: as §1
A further test deals with T2, SPIC (Homo sapiens, UniProt Q8N5J4 1-248).
T2 sequence: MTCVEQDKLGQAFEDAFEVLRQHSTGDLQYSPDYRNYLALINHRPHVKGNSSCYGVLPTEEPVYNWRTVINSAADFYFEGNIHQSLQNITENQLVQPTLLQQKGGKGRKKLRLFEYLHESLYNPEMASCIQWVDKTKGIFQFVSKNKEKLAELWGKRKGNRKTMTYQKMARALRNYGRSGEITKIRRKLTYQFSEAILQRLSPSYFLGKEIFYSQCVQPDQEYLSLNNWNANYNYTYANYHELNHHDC
The conditions noted are these: protein: recombinant; tags: N-terminal GST; dsDNA, one strand shown. The essentials: as §1

For the next test, the target named is ELF4 (Homo sapiens, UniProt Q99607 1-663). The conditions noted are these: protein: recombinant; tags: N-terminal GST; dsDNA, one strand shown. The method, boiled down:
as §1

The next test concerns the target T3, ELK4 (Homo sapiens, UniProt P28324-2 1-405).
T3 sequence: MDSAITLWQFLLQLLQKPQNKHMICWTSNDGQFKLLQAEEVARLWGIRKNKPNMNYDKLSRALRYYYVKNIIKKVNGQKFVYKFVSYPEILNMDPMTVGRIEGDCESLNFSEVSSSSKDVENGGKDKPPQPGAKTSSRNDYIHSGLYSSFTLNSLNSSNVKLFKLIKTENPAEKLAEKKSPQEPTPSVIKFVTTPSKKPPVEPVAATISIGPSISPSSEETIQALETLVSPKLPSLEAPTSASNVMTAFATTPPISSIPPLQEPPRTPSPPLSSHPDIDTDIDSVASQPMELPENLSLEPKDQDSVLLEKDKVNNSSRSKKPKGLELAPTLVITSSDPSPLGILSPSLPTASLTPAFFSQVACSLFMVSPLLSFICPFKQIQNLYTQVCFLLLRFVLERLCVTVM
The following applies: protein: recombinant; tags: N-terminal GST; dsDNA, one strand shown. The method, boiled down: as §1

A further test deals with T4, ETV2 (Homo sapiens, UniProt O00321 1-342).
T4 sequence: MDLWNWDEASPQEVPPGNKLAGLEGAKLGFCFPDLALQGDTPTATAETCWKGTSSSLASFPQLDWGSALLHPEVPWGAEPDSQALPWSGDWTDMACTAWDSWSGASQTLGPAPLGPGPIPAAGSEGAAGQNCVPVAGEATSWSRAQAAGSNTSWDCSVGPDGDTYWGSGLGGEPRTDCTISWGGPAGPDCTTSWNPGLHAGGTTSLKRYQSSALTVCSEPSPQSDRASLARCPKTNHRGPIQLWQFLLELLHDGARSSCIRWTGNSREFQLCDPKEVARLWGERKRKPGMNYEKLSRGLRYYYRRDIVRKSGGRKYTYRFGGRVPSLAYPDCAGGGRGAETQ
The following applies: protein: recombinant; tags: N-terminal GST; dsDNA, one strand shown. The essentials: as §1

The next test has as its target T5, ELF3 (Homo sapiens, UniProt P78545 1-371).
T5 sequence: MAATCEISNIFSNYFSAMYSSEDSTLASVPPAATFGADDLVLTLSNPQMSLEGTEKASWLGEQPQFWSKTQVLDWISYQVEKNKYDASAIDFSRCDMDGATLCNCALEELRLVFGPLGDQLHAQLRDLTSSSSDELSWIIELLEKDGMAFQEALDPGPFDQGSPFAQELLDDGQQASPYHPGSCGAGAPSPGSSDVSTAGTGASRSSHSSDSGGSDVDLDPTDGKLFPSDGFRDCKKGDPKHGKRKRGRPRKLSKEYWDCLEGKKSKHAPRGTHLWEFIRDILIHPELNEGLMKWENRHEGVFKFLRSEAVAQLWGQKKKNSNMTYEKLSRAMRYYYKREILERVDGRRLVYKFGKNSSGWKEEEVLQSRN
The following applies: protein: recombinant; tags: N-terminal GST; dsDNA, one strand shown. The essentials: as §1

In another test the target is CRX (Homo sapiens, UniProt O43186 1-299). The conditions noted are these: protein: recombinant; tags: N-terminal GST; dsDNA, one strand shown. The essentials:
as §1

Another test addresses ETV1 (Homo sapiens, UniProt P50549 1-477). The following applies: protein: recombinant; tags: N-terminal GST; dsDNA, one strand shown. The essentials: as §1
The next test concerns the target T6, ERF (Homo sapiens, UniProt P50548 1-548).
T6 sequence: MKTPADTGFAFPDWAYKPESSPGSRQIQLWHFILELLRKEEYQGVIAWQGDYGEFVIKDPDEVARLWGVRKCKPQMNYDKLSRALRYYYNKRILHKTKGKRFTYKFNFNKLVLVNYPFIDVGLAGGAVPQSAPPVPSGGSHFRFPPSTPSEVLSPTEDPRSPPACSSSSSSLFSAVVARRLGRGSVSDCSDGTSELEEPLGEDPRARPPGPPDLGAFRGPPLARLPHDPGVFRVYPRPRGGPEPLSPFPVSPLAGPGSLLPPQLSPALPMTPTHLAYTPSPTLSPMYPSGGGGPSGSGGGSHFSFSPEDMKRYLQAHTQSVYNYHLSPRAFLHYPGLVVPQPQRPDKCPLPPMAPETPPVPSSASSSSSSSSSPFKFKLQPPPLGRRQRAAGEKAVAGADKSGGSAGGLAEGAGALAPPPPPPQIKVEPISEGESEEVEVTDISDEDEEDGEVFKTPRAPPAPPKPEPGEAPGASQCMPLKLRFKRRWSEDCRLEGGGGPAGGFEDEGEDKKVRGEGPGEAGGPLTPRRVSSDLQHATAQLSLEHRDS
The conditions noted are these: protein: recombinant; tags: N-terminal GST; dsDNA, one strand shown. The method, boiled down:
as §1

The target of a further test is T7, ETV3L (Homo sapiens, UniProt Q6ZN32 1-361).
T7 sequence: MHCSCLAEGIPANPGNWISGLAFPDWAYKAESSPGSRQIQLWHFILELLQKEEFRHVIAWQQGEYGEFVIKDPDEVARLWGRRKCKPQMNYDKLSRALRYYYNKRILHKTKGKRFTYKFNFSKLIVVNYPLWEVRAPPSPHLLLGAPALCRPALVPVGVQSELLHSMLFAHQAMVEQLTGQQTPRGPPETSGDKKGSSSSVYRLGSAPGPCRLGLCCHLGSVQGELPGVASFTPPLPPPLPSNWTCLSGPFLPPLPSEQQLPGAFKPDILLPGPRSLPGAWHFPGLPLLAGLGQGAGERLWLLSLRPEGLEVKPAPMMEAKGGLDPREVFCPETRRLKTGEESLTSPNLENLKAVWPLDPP
The following applies: protein: recombinant; tags: N-terminal GST; dsDNA, one strand shown. The essentials:
as §1

The target in a further test is T8, ETS2 (Homo sapiens, UniProt P15036 1-469).
T8 sequence: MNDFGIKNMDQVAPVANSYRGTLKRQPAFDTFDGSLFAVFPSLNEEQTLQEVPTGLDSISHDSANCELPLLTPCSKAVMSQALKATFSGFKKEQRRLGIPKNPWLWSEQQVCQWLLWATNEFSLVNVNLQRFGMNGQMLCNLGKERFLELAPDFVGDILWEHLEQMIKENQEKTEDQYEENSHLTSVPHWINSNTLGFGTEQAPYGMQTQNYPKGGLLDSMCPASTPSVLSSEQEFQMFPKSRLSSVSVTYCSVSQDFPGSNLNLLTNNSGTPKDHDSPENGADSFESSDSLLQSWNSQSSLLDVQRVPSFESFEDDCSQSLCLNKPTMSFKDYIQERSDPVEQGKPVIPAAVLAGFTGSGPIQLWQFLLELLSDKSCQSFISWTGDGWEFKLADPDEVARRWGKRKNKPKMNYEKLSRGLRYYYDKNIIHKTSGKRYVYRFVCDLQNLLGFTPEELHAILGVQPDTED
The conditions noted are these: protein: recombinant; tags: N-terminal GST; dsDNA, one strand shown. The essentials: as §1

Another test concerns the target T9, SPDEF (Homo sapiens, UniProt O95238 1-335).
T9 sequence: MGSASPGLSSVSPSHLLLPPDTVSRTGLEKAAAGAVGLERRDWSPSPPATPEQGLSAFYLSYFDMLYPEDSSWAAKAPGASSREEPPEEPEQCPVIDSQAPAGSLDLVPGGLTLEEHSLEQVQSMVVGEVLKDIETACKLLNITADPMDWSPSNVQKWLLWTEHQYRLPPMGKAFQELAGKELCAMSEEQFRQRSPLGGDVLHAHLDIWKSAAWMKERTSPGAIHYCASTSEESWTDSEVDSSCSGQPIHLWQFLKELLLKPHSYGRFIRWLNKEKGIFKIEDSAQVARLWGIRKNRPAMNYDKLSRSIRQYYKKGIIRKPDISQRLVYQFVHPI
The conditions noted are these: protein: recombinant; tags: N-terminal GST; dsDNA, one strand shown. The essentials: as §1

In the next test the target is T10, ETV7 (Homo sapiens, UniProt Q9Y603 1-341).
T10 sequence: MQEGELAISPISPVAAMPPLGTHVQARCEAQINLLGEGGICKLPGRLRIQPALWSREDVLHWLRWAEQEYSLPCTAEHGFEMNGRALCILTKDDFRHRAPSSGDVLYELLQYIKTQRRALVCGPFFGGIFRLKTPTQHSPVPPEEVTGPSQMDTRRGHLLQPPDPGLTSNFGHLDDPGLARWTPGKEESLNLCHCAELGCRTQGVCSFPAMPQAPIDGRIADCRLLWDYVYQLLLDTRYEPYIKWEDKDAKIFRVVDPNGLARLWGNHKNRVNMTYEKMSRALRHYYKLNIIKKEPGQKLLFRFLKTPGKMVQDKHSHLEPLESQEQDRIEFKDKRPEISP
The conditions noted are these: protein: recombinant; tags: N-terminal GST; dsDNA, one strand shown. The method, boiled down:
as §1

The target in a further test is T11, ELF5 (Homo sapiens, UniProt Q9UKW6-2 1-255).
T11 sequence: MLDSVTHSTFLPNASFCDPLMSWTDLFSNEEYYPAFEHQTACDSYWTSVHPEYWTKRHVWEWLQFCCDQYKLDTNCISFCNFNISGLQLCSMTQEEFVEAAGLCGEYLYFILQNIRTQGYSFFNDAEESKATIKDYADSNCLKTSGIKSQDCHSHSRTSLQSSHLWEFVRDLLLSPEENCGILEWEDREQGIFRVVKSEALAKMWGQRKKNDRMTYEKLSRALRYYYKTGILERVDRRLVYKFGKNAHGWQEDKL
The conditions noted are these: protein: recombinant; tags: N-terminal GST; dsDNA, one strand shown. The essentials:
as §1

The next test addresses T12, ETV3 (Homo sapiens, UniProt P41162-2 1-143).
T12 sequence: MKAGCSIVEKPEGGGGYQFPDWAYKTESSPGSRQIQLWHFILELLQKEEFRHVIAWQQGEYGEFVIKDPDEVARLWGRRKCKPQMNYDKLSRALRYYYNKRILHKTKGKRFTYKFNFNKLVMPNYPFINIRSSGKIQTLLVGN
The conditions noted are these: protein: recombinant; tags: N-terminal GST; dsDNA, one strand shown. The essentials:
as §1

Another test deals with ETV6 (Homo sapiens, UniProt P41212 1-452). The conditions noted are these: protein: recombinant; tags: N-terminal GST; dsDNA, one strand shown. The method, boiled down:
as §1

HSF1, sequence (Q00613 whole entry): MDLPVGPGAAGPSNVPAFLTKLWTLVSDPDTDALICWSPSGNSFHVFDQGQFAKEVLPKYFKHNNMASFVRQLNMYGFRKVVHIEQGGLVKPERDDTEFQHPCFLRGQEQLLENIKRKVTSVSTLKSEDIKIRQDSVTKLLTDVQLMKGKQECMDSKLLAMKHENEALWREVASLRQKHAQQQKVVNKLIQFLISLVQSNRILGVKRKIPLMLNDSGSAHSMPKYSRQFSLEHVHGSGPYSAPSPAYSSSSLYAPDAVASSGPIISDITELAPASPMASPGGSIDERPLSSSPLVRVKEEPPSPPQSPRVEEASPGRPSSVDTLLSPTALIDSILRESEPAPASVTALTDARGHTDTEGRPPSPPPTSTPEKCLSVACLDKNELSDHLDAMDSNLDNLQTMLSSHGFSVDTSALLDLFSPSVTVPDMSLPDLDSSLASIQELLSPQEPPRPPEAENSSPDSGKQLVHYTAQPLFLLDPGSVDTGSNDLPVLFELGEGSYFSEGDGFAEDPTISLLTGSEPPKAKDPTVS
ETV5, sequence (P41161 whole entry): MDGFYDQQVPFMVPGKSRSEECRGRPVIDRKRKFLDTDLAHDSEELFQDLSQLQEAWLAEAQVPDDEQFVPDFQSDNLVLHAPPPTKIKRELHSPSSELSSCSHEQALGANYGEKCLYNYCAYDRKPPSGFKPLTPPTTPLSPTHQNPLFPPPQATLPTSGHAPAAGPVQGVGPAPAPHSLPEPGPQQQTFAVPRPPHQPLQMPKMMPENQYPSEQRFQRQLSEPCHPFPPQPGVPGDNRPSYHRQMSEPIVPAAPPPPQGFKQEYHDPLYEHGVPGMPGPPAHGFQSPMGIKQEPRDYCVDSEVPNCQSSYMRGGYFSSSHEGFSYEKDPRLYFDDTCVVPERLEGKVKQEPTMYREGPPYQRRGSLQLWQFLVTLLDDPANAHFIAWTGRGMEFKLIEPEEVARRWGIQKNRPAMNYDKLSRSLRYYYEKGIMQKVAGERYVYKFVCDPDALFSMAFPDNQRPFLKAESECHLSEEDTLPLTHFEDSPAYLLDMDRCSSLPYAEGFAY
ELF4, sequence (Q99607 whole entry): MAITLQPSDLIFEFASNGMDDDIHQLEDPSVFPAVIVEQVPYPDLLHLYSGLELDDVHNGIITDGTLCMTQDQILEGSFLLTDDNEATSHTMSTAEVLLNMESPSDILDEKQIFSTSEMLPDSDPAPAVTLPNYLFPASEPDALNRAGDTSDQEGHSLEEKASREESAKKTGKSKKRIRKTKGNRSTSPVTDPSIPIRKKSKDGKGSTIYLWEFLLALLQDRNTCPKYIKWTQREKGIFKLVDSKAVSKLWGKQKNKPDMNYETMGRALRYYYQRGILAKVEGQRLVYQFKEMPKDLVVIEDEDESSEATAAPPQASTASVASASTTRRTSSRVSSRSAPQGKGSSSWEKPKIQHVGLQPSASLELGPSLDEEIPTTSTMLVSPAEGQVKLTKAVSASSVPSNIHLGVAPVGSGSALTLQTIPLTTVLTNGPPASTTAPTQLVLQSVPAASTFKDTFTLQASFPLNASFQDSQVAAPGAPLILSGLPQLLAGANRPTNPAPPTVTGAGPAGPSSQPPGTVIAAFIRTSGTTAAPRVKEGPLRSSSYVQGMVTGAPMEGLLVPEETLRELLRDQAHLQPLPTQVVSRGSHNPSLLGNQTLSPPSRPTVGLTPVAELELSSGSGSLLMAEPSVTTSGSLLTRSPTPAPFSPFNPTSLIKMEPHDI
CRX, sequence (O43186 whole entry): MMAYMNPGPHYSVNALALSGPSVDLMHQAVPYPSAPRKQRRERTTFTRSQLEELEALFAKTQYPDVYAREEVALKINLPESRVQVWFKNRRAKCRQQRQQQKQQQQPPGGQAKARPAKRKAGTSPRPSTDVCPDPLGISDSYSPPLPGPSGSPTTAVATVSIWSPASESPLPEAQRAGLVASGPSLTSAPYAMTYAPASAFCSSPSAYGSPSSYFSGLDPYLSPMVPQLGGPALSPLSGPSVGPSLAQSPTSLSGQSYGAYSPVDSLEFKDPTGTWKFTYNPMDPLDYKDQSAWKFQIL
ETV6, sequence (P41212 whole entry): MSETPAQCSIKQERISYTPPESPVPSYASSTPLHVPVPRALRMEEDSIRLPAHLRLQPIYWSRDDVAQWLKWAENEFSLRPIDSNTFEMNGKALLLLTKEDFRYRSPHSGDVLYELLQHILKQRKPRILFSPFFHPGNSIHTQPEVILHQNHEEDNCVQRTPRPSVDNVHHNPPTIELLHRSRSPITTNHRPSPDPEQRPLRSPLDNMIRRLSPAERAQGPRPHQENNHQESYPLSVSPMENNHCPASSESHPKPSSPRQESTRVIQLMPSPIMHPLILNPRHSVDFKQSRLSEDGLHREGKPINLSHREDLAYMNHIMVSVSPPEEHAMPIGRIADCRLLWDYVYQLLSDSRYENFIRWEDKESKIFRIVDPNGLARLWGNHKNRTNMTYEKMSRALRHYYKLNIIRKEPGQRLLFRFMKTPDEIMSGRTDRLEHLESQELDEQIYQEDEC
ETV1, sequence (P50549 whole entry): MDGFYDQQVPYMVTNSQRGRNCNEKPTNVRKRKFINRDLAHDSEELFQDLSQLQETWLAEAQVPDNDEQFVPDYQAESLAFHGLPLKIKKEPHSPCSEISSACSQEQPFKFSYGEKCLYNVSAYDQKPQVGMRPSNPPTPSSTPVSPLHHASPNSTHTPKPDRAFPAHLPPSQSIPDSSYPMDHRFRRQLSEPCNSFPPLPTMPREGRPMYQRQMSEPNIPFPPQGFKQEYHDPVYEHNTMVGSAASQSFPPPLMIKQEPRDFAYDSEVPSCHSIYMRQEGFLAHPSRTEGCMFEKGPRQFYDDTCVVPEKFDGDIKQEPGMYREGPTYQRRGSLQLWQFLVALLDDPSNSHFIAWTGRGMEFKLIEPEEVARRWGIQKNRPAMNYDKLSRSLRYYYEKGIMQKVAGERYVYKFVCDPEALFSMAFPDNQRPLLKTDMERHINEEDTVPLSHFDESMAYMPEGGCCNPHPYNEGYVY

With CGCCCT, the binding signal in the test with FEV is 1.37 fold enrichment (6-mer frequency, TF over GST control); with ETV5, 1.29 fold enrichment (6-mer frequency, TF over GST control); in the test with HSF1, 1.13 fold enrichment (6-mer frequency, TF over GST control); in the test with SPIC, 1.21 fold enrichment (6-mer frequency, TF over GST control); with ELF4, 1.47 fold enrichment (6-mer frequency, TF over GST control); in the test with ELK4 it was 1.1 fold enrichment (6-mer frequency, TF over GST control). Further, the binding signal in the test with ETV2 was 1.4 fold enrichment (6-mer frequency, TF over GST control); with ELF3, 1.04 fold enrichment (6-mer frequency, TF over GST control); with CRX it was 1.11 fold enrichment (6-mer frequency, TF over GST control); with ETV1 it was 1.37 fold enrichment (6-mer frequency, TF over GST control); in the test with ERF, 1.37 fold enrichment (6-mer frequency, TF over GST control); in the test with ETV3L it was 1.34 fold enrichment (6-mer frequency, TF over GST control). The binding signal was 1.38 fold enrichment (6-mer frequency, TF over GST control) in the test with ETS2; 1.31 fold enrichment (6-mer frequency, TF over GST control) in the test with SPDEF; 1.51 fold enrichment (6-mer frequency, TF over GST control) with ETV7; 1.22 fold enrichment (6-mer frequency, TF over GST control) in the test with ELF5; 1.34 fold enrichment (6-mer frequency, TF over GST control) with ETV3; 1.31 fold enrichment (6-mer frequency, TF over GST control) in the test with ETV6.
